# Reference: ChEMBL document CHEMBL3433997, “St. Jude Leishmania screening dataset” (2016)
# How the values were obtained:
# Assay type in all cases: functional
# [1] = molecular target: Solute carrier family 2, facilitated glucose transporter member 1 (Homo sapiens) (UniProt P11166); assay: ST_JUDE_LEISH: Cytotoxicity at 2uM final concentration against transgenic Leishmania Mexicana promastigotes LmGLUT1 that are glucose transport deficient and complemented with the human glucose transporter GLUT1. Activity is measured by DNA content using SYBR green in vitro
# [2] = molecular target: Hexose transporter 1 (Plasmodium falciparum) (UniProt O97467); assay: ST_JUDE_LEISH: Cytotoxicity at 2uM final concentration against transgenic Leishmania Mexicana promastigotes LmPfHT that are glucose transport deficient and complemented with the Plasmodium falciparum hexose transporter. Activity is measured by DNA content using SYBR green in vitro
# [3] = molecular target: Glucose transporter (Leishmania mexicana) (UniProt O61059); assay: ST_JUDE_LEISH: Cytotoxicity at 2uM final concentration against transgenic Leishmania Mexicana promastigotes LmGT2 that are glucose transport deficient and complemented with the L. Mexicana glucose transporter 2. Activity is measured by DNA content using SYBR green in vitro
# Chain of Solute carrier family 2, facilitated glucose transporter member 1 (Homo sapiens) (P11166 whole entry): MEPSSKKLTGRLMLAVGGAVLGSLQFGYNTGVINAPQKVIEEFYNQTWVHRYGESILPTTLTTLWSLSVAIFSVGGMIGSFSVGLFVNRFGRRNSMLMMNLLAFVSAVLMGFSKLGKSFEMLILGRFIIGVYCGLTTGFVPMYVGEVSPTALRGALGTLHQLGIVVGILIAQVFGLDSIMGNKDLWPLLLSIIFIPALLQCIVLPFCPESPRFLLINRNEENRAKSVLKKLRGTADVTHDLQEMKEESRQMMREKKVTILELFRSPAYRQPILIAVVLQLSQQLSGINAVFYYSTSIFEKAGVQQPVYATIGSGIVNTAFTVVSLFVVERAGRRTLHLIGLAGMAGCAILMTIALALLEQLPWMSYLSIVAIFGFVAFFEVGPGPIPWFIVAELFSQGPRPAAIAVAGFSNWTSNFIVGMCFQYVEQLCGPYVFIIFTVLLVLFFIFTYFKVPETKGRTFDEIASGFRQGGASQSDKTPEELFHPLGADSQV
Compound,inhibition [1] [%],inhibition [2] [%],inhibition [3] [%]
COc1ccc2nccc([C@@H](O)CN3CCC(NC(=O)C(c4cc5ccccc5o4)N4CCN(C(c5ccccc5)c5ccccc5)CC4)CC3)c2c1 (some centres not stated),3.01,1.55,1.41
CC(C)(CNCc1ccc(Cl)c(Cl)c1)c1nc(-c2ccc(Cl)c(O)c2)c(-c2ccncc2)[nH]1,0.8,3.02,4.37
COc1ccc(-c2cccc(NC(=O)c3ccc(C#N)cc3)c2)cc1CNC(C)C,8.59,6.99,8.32
Cc1cc(CN2CC[C@H](NC(=O)c3ccc(Cl)c(Cl)c3)C2)ccc1OC1CCN(Cc2ccccc2)CC1,11,8.06,8.04
CC1(C)N=C(N)N=C(N)N1c1cccc(I)c1,0.23,-0.04,0.13
COC(=O)c1ccc(CN2CCC(N(Cc3cccc(Oc4ccccc4)c3)S(=O)(=O)c3ccc(NC(C)=O)cc3)CC2)cc1,0.23,0.78,0.32
Cc1cccc2nc(-c3ccc(-c4cccc(CN5CCC(CO)CC5)c4)s3)[nH]c12,1.48,0.4,1.75
CCN(CCCN1CCCCC1)c1nc(C)cc(Nc2ccc(Cl)cc2)n1,0.5,-0.38,1.1
CCOc1ccc2c(=NN=Cc3cccc(OC)c3OC)cc(C)[nH]c2c1,4.91,5.53,6
COc1ccc(-c2cnn3ccc(Nc4cc(OC)c(OC)c(OC)c4)nc23)cc1OC,17.3,11.4,9.46
COc1ccc(-n2ncc(C(=O)N3CCC4(C3)C(=O)N(c3ccccc3)c3ccccc34)c2C)cc1 (configuration not stated),1.9,2.74,0.94
COc1ccc(CN(C)CC(O)COc2ccc(NC(=O)c3cccc4c(=O)c5cccc(OC)c5[nH]c34)cc2)cc1OC (configuration not stated),7.62,3.04,3.9
CC=CC(=O)N1CCN(c2nccc(-c3ccc(C(C)(C)C)cc3)n2)CC1,8.6,9.97,7.85
Cc1noc(-c2cccs2)c1C(=O)NC(C)c1cccc2ccccc12 (configuration not stated),-0.34,0.45,0.18
Cc1ccc(CN2CCCN(Cc3cccc(NC(=O)c4ccc(Cl)c(Cl)c4)c3)CC2)cc1,-1.13,-2.91,-0.82
CCC(C)NS(=O)(=O)c1ccc2nc(Nc3ccc(C)cc3)n(C3CCCCC3)c2c1 (configuration not stated),5.26,4.02,3.35
CCc1c(CCNCCCCCCNCCc2ccc(Br)cc2)ccc(O)c1O,-0.07,0.74,1.12

Compound,inhibition [1] [%],inhibition [2] [%],inhibition [3] [%]
COc1cc(CNCCCCCCNCc2cc(OC)c(OC)c3ccccc23)c2ccccc2c1OC,4.44,4.27,3.2
CN1CCC(NCc2ccc(S(=O)(=O)Nc3ccc(Oc4cccc(Cl)c4)cc3)cc2)CC1,1.15,1.05,0.97
COc1ccccc1N(C)CCNc1cc(C)nc(Nc2ccc(C)cc2)n1,8.84,7.28,1.83
CCCc1cn2c3c(cc(C(=O)N[C@@H](Cc4ccccc4)[C@H](O)CNC4CCOCC4)cc13)N(C)S(=O)(=O)CC2,0.07,1.26,-0.3
CCCCCCNC(=O)C1Cc2c([nH]c3cc(Cl)ccc23)C2(CCN(Cc3ccccc3)CC2)N1 (configuration not stated),7.27,5.97,5.18
CCCCCCCCn1ccc(=N)cc1,4.46,3.06,0.3
CC(=O)N1N=C(c2ccc(Cl)cc2)Sc2c1nc(C1CCCCC1)n2C(C)=O,-0.67,0.1,-0.39
Fc1ccc(C=NN=c2cc[nH]c3ccc(C(F)(F)F)cc23)cc1,6.39,6.15,5.46
Cc1ccc(NC(=O)c2ccc(CN3CCCN(Cc4cccc(O)c4)CC3)cc2)cc1F,7.81,6.4,6.83
CCN1CCN(CCCCNc2c3ccccc3nc3ccccc23)CC1,20.5,8.76,10.7
Cc1cccc(C(=O)N2CCN(Cc3cccc(NC(=O)c4cccs4)c3)CC2)c1,7.96,9.38,7.07
Cc1ccc2nc(C)cc(N/N=C/c3ccc([N+](=O)[O-])cc3)c2c1,104,101,104
Cc1nc2c(Nc3nc(-c4ccncc4)cs3)ncnc2n1-c1ccccc1Cl,45.1,38.8,13.4
CN1CCCC1CNS(=O)(=O)c1ccc(C(=O)NCC2CC2)cc1 (configuration not stated),1.51,2.45,1.36
Nc1c(I)cc(C(=O)Nc2ccc3nc4c(c(N)c3c2)CCCC4)cc1I,2.52,1.16,1.17
CCOc1cc(C(=O)N[C@@H](Cc2ccccc2)[C@H](O)CNCc2cccc(OC)c2)cc(N2CCCCS2(=O)=O)c1,5.4,5.25,3.08
N#Cc1ccc(N/C(=N\c2cccc(Cl)c2Cl)NC2Cc3ccccc3C2)c(O)c1,2.33,2.84,3.97
